Inconclusive results are not listed. Values without a mark were called inactive. Activity calls are given as the source filed them. The call rests on the fitted dose curve; in most records, active means well fitted inhibition curve with a large enough effect; inconclusive means small, poorly fitted or top-dose-only effect; inactive means flat fitted curve, though single readings scatter.
tested on: CP268; assay: qHTS profiling for inhibitors of Plasmodium falciparum proliferation (AID 504749); further: nearly all actives have a fitted effect of over 60% in size;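 on activity, negative = inhibition: 0% = DMSO vehicle and full inhibition = artemisinin control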; conditions: P. falciparum in erythrocytes, SYBR Green DNA, 72 h; series mostly up to 28.7 µM; activity, negative = inhibition: at the top concentration
In short: (§1)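 In a 72 h erythrocytic culture (37 C, humidified, 5% CO2) at 2.5% hematocrit and 0.3% starting parasitemia, compounds were tested; SYBR Green I in detergent lysis buffer stained parasite DNA overnight.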
Potency means the concentration at half of the fitted maximal effect.

Structure (SMILES) | activity, negative = inhibition | Potency
Cc1ccccc1 | -8.73% | 
CC1(C)S[C@@H]2[C@H](NC(=O)[C@@H](NC(=O)N3CCNC3=O)c3ccccc3)C(=O)N2[C@H]1C(=O)O | -2.15% [at 12.8 µM] | 
CC1=C(/C=C/C(C)=C/C=C/C(C)=C/C=C/C=C(C)/C=C/C=C(C)/C=C/C2=C(C)CCCC2(C)C)C(C)(C)CCC1 | -4.41% | 
CCCC(=O)O[C@]1(C(=O)CCl)[C@H](C)C[C@@H]2[C@H]3CCC4=CC(=O)C=C[C@]4(C)[C@@]3(F)C(=O)C[C@@]21C |  | 4.26 µM (active)
CCC(=O)NCCC1CCc2ccc3c(c21)CCO3 (stereo not given) | -3.51% | 
Cc1cc(C(=O)NNCc2ccccc2)no1 | -0.989% [at 12.8 µM] | 
Cc1ccccc1OCC(O)CNCCOc1ccc(C(N)=O)cc1 (stereo not given) | 1.22% | 
CCCCCCCCCCCCCC[n+]1ccc(C)cc1 |  | 1.69 µM (active)
COC(F)(F)C(Cl)Cl | -1.12% | 
CCCCCCCCCCCC[n+]1ccc2ccccc2c1 |  | 1.35 µM (active)
O=C(O)CCC(=O)C(=O)O | -1.92% | 
O=C(O)CN(CCN(CC(=O)O)CC(=O)O)CC(=O)O | -2.85% | 
COc1ccc2c3c1O[C@H]1C[C@@H](O)C=C[C@@]31CCN(C)C2 | -0.0328% | 
C=CCSSSCC=C | -1.48% | 
COC(C(=O)C(O)C(C)O)C1Cc2cc3cc(OC4CC(OC5CC(O)C(O)C(C)O5)C(O)C(C)O4)c(C)c(O)c3c(O)c2C(=O)C1OC1CC(OC2CC(OC3CC(C)(O)C(O)C(C)O3)C(O)C(C)O2)C(O)C(C)O1 (stereo not given) |  | 1.69 µM (active)
CCNC(=O)[C@@H]1CCCN1C(=O)[C@H](CCCN=C(N)N)NC(=O)[C@H](CC(C)C)NC(=O)[C@@H](Cc1c[nH]c2ccccc12)NC(=O)[C@H](Cc1ccc(O)cc1)NC(=O)[C@H](CO)NC(=O)[C@H](Cc1c[nH]c2ccccc12)NC(=O)[C@H](Cc1cnc[nH]1)NC(=O)[C@@H]1CCC(=O)N1 |  | 8.49 µM (active)
O=C(COc1ccc(Cl)cc1)OCCNC12CC3CC(CC(C3)C1)C2 | -2.73% | 
CCCCCCCC/C=C\CCCCCCCC(=O)O | -2.06% | 
CC(C)(C)C(=O)OCOC(=O)[C@@H]1N2C(=O)[C@@H](N=CN3CCCCCC3)[C@H]2SC1(C)C | -1.69% [at 12.8 µM] | 
CCOC(C)=O | -2.89% | 
CCCCCCC(O)C/C=C/CCCCCCCC(=O)O (stereo not given) | 5.96% | 
CN1C(=O)CN2CCc3ccccc3C2c2cc(Cl)ccc21 (stereo not given) | -2.66% | 
Cc1c(C)c2c(c(C)c1O)CC[C@@](C)(CCC[C@H](C)CCC[C@H](C)CCCC(C)C)O2 | -4.14% | 
CC(C(=O)O)c1ccc(N2Cc3ccccc3C2=O)cc1 (stereo not given) | 1.17% | 
COC(=O)[C@H]1[C@H]2C[C@@H]3c4[nH]c5ccccc5c4CCN3C[C@H]2C[C@@H](OC(=O)c2cc(OC)c(OC)c(OC)c2)[C@@H]1OC |  | 0.601 µM (active)
O=S(=O)(O)O | -1.55% | 
CC(C)N=c1cc2n(-c3ccc(Cl)cc3)c3ccccc3nc-2cc1Nc1ccc(Cl)cc1 | -5.25% [at 12.8 µM] | 
O=S(=O)(O)c1ccc2c(N=Nc3ccc(S(=O)(=O)O)c4ccccc34)c(O)c(S(=O)(=O)O)cc2c1 | -10.9% | 
C[C@]12CCC(=O)C=C1CC[C@@H]1[C@@H]2[C@@H](O)C[C@@]2(C)[C@H]1CC[C@]2(O)C(=O)COP(=O)(O)O | 6.68% | 
CCN(CC)Cc1cc(Nc2ccnc3cc(Cl)ccc23)ccc1O |  | 0.051 µM (active)

tested on: CP269; assay: as above; conditions: P. falciparum in erythrocytes, SYBR Green DNA, 72 h; series mostly up to 28.7 µM; activity, negative = inhibition: at the top concentration
In short: as §1

Structure (SMILES) | activity, negative = inhibition | Potency
Cc1ccccc1 | 0.174% | 
CC1(C)S[C@@H]2[C@H](NC(=O)[C@@H](NC(=O)N3CCNC3=O)c3ccccc3)C(=O)N2[C@H]1C(=O)O | 5.18% [at 12.8 µM] | 
CC1=C(/C=C/C(C)=C/C=C/C(C)=C/C=C/C=C(C)/C=C/C=C(C)/C=C/C2=C(C)CCCC2(C)C)C(C)(C)CCC1 | 1.01% | 
CCCC(=O)O[C@]1(C(=O)CCl)[C@H](C)C[C@@H]2[C@H]3CCC4=CC(=O)C=C[C@]4(C)[C@@]3(F)C(=O)C[C@@]21C |  | 4.26 µM (active)
CCC(=O)NCCC1CCc2ccc3c(c21)CCO3 (stereo not given) | -0.905% | 
Cc1cc(C(=O)NNCc2ccccc2)no1 | -1.3% [at 12.8 µM] | 
Cc1ccccc1OCC(O)CNCCOc1ccc(C(N)=O)cc1 (stereo not given) | 1.07% | 
CCCCCCCCCCCCCC[n+]1ccc(C)cc1 |  | 1.69 µM (active)
COC(F)(F)C(Cl)Cl | 2.65% | 
CCCCCCCCCCCC[n+]1ccc2ccccc2c1 |  | 0.757 µM (active)
O=C(O)CCC(=O)C(=O)O | -1.65% | 
O=C(O)CN(CCN(CC(=O)O)CC(=O)O)CC(=O)O | -10.2% | 
COc1ccc2c3c1O[C@H]1C[C@@H](O)C=C[C@@]31CCN(C)C2 | -1.91% | 
C=CCSSSCC=C | -0.0174% | 
COC(C(=O)C(O)C(C)O)C1Cc2cc3cc(OC4CC(OC5CC(O)C(O)C(C)O5)C(O)C(C)O4)c(C)c(O)c3c(O)c2C(=O)C1OC1CC(OC2CC(OC3CC(C)(O)C(O)C(C)O3)C(O)C(C)O2)C(O)C(C)O1 (stereo not given) |  | 1.9 µM (active)
CCNC(=O)[C@@H]1CCCN1C(=O)[C@H](CCCN=C(N)N)NC(=O)[C@H](CC(C)C)NC(=O)[C@@H](Cc1c[nH]c2ccccc12)NC(=O)[C@H](Cc1ccc(O)cc1)NC(=O)[C@H](CO)NC(=O)[C@H](Cc1c[nH]c2ccccc12)NC(=O)[C@H](Cc1cnc[nH]1)NC(=O)[C@@H]1CCC(=O)N1 |  | 7.57 µM (active)
O=C(COc1ccc(Cl)cc1)OCCNC12CC3CC(CC(C3)C1)C2 | 0.393% | 
CCCCCCCC/C=C\CCCCCCCC(=O)O | -0.712% | 
CC(C)(C)C(=O)OCOC(=O)[C@@H]1N2C(=O)[C@@H](N=CN3CCCCCC3)[C@H]2SC1(C)C | -2.61% [at 12.8 µM] | 
CCOC(C)=O | -7.23% | 
CCCCCCC(O)C/C=C/CCCCCCCC(=O)O (stereo not given) | 8.44% | 
CN1C(=O)CN2CCc3ccccc3C2c2cc(Cl)ccc21 (stereo not given) | -13.4% | 
Cc1c(C)c2c(c(C)c1O)CC[C@@](C)(CCC[C@H](C)CCC[C@H](C)CCCC(C)C)O2 | 2.03% | 
CC(C(=O)O)c1ccc(N2Cc3ccccc3C2=O)cc1 (stereo not given) | 7.82% | 
COC(=O)[C@H]1[C@H]2C[C@@H]3c4[nH]c5ccccc5c4CCN3C[C@H]2C[C@@H](OC(=O)c2cc(OC)c(OC)c(OC)c2)[C@@H]1OC |  | 0.675 µM (active)
O=S(=O)(O)O | 0.154% | 
CC(C)N=c1cc2n(-c3ccc(Cl)cc3)c3ccccc3nc-2cc1Nc1ccc(Cl)cc1 | -13.6% [at 12.8 µM] | 
O=S(=O)(O)c1ccc2c(N=Nc3ccc(S(=O)(=O)O)c4ccccc34)c(O)c(S(=O)(=O)O)cc2c1 | -7.52% | 
C[C@]12CCC(=O)C=C1CC[C@@H]1[C@@H]2[C@@H](O)C[C@@]2(C)[C@H]1CC[C@]2(O)C(=O)COP(=O)(O)O | -4.71% | 
CCN(CC)Cc1cc(Nc2ccnc3cc(Cl)ccc23)ccc1O |  | 0.0455 µM (active)
